Source: the supplement of paper PMC13380429

Test system: Vero E6 infected with SARS-CoV-2
Test: inhibition of SARS-CoV-2 cytopathic effect; higher = more antiviral protection, active = above 15
Conditions: 48 h

Measured: inhibition of SARS-CoV-2 cytopathic effect

Cc1c(N2C(=O)[C@@H]3[C@H](O)CCN3C2=O)ccc(C#N)c1Cl
inactive: 1 nM 2.38% | 8.33 nM 3.57% | 100 nM 0.87% | 833.33 nM 2.02% | 10000 nM 1.06%

CC(=O)N(C)c1cccc(-c2ccnc3c(C(=O)c4cccs4)cnn23)c1 [indiplon]
inactive: 1 nM 2.87% | 8.33 nM 0.82% | 100 nM 4.78% | 833.33 nM 4.31% | 10000 nM 0.34%

CN(C)C/C=C/C(=O)Nc1ccc(C(=O)Nc2cccc(Nc3ncc(Cl)c(-c4c[nH]c5ccccc45)n3)c2)cc1
inactive: 1 nM -0.79% | 8.33 nM -1.41% | 100 nM -1.48% | 833.33 nM -2.92% | 10000 nM -8.5%

CC(C)(C)Sc1c(CC(C)(C)C(=O)O)n(Cc2ccc(Cl)cc2)c2ccc(OCc3ccc4ccccc4n3)cc12 [quiflapon]
inactive: 1 nM 1.81% | 8.33 nM 0.25% | 100 nM -1.43% | 833.33 nM 1.93% | 10000 nM 1.66%

Cc1cc2c(C(C)C)c(O)c(O)c(C=O)c2c(O)c1-c1c(C)cc2c(C(C)C)c(O)c(O)c(C=O)c2c1O [gossypol]
inactive: 1 nM -0.82% | 8.33 nM -3.04% | 100 nM -0.64% | 833.33 nM -2.5% | 10000 nM -6.17%

COC(=O)N[C@H](C(=O)N1CCC[C@H]1C(=O)Nc1ccc([C@@H]2CC[C@@H](c3ccc(NC(=O)[C@@H]4CCCN4C(=O)[C@@H](NC(=O)OC)C(C)C)cc3)N2c2ccc(C(C)(C)C)cc2)cc1)C(C)C [ombitasvir]
inactive: 1 nM -0.82% | 8.33 nM -0.6% | 100 nM -0.7% | 833.33 nM -1.11% | 10000 nM -1.21%

N[C@@H](Cc1cc(-c2ccc(Cl)cc2Cl)cc(CP(=O)(O)O)c1O)C(=O)O
inactive: 1 nM 0.73% | 8.33 nM 2.24% | 100 nM 2.7% | 833.33 nM 2.63% | 10000 nM 2.27%

Cc1c(F)cc(C(=O)NC2CC2)cc1-c1ccc(C(=O)NCC(C)(C)C)cn1 [losmapimod]
inactive: 1 nM 1.3% | 8.33 nM 0.27% | 100 nM -1.7% | 833.33 nM -4.24% | 10000 nM -5.03%

Nc1ccccc1NC(=O)c1ccc(CNc2nccc(-c3cccnc3)n2)cc1 [mocetinostat]
inactive: 1 nM 0.57% | 8.33 nM -0.45% | 100 nM -0.53% | 833.33 nM 1.7% | 10000 nM -0.45%

O=C(O)C[C@H]1CC[C@H](c2ccc(NC(=O)c3nnc(Nc4ccc(F)c(F)c4)o3)cc2)CC1
inactive: 1 nM -0.14% | 8.33 nM -0.74% | 100 nM 0.13% | 833.33 nM -2.59% | 10000 nM -0.04%

OC[C@H]1O[C@@H](n2cnc3c(N[C@H]4CCC[C@@H]4O)ncnc32)[C@H](O)[C@@H]1O
inactive: 1 nM 4.79% | 8.33 nM 4.09% | 100 nM 3.63% | 833.33 nM -0.63% | 10000 nM 0.91%

O=C(O)c1ccccc1S [o-mercapto-benzoic-acid]
inactive: 1 nM -1.65% | 8.33 nM -0.03% | 100 nM 0.12% | 833.33 nM -2.81% | 10000 nM -0.55%

C[C@@H](N)Cc1c[nH]c2ccc(O)cc12 [alpha-methylserotonin]
inactive: 1 nM -0.1% | 8.33 nM -1.31% | 100 nM -1.23% | 833.33 nM -0.05% | 10000 nM -3.72%

c1ccc(CCNc2nc(-c3ccccc3)cs2)cc1 [fanetizole]
inactive: 1 nM -2.03% | 8.33 nM 1.7% | 100 nM -2.73% | 833.33 nM -0.64% | 10000 nM 1.58%

C[C@@H]1C[C@H]2[C@@H]3C[C@H](F)C4=CC(=O)C=C[C@]4(C)[C@@]3(F)[C@@H](O)C[C@]2(C)[C@@]1(O)C(=O)COC(=O)C(C)(C)C [flumethasone-pivalate]
inactive: 1 nM -0.06% | 8.33 nM -2.13% | 100 nM -1.68% | 833.33 nM -1.81% | 10000 nM 6.04%

c1ccc([C@H]2CNCc3ccccc32)cc1 [4-phenyl-1,2,3,4-tetrahydroisoquinoline]
inactive: 1 nM -0.57% | 8.33 nM 5.18% | 100 nM 3.96% | 833.33 nM 8.92% | 10000 nM 3%

O=C(CO)[C@@H](O)[C@@H](O)[C@H](O)CO [tagatose]
inactive: 1 nM -1.77% | 8.33 nM -0.71% | 100 nM -0.15% | 833.33 nM -0.41% | 10000 nM 0.74%

Cn1cc(/C=C2\C(=O)Nc3cccnc32)c2ccccc21
inactive: 1 nM -2.16% | 8.33 nM -2.36% | 100 nM 2.94% | 833.33 nM 0.64% | 10000 nM 4.71%

Nc1ccc2ncnc(NCCc3ccc(Oc4ccccc4)cc3)c2c1
inactive: 1 nM -1.24% | 8.33 nM 1.54% | 100 nM -1.53% | 833.33 nM 0.25% | 10000 nM -4.62%

NCCNC(=O)c1ccc(Cl)cn1 [lazabemide]
inactive: 1 nM 1.32% | 8.33 nM -0.18% | 100 nM -0.23% | 833.33 nM -0.24% | 10000 nM 3.29%

CC(C)C[C@H](NC(=O)CNC(=O)c1cc(Cl)ccc1Cl)B1OC(=O)C(CC(=O)O)(CC(=O)O)O1
inactive: 1 nM -0.89% | 8.33 nM 1.36%
active: 100 nM 21.2% | 833.33 nM 34.2% | 10000 nM 18.7%

Cc1ccccc1NC(=O)Nc1ccc(CC(=O)N(C)[C@@H](CC(C)C)C(=O)NCC[C@H](NC(=O)[C@@H]2CCCN2S(=O)(=O)c2cc(Cl)cc(Cl)c2)C(=O)O)cc1
inactive: 1 nM -1.88% | 8.33 nM 0.66% | 100 nM -0.65% | 833.33 nM 0.17% | 10000 nM -3.63%

O=C1CCC[C@@H]2[C@H]3C[C@@H](CN12)[C@@H]1CCCCN1C3 [lupanine]
inactive: 1 nM 2.64% | 8.33 nM 9.38% | 100 nM 5.68% | 833.33 nM 1.8% | 10000 nM -0.17%

Cc1cc(=O)oc2c(C=O)c(O)ccc12
inactive: 1 nM 0.13% | 8.33 nM 2.74% | 100 nM 1.64% | 833.33 nM 2.83% | 10000 nM 6.12%

CC(CN(C)C)C(C)(O)Cc1ccc(Cl)cc1 (stereo not given) [clobutinol]
inactive: 1 nM -0.23% | 8.33 nM 2.65% | 100 nM 1.61% | 833.33 nM -3.1% | 10000 nM -0.69%

Cc1ccc(-c2ccc(F)cc2COc2ccc(CCC(=O)O)cc2)cc1
inactive: 1 nM -2.64% | 8.33 nM 0.79% | 100 nM -1.34% | 833.33 nM 0.38% | 10000 nM -1.53%

C[C@]12CC[C@@H]3c4ccc(OC(=O)c5ccccc5)cc4CC[C@H]3[C@@H]1CC[C@@H]2O [estradiol-benzoate]
inactive: 1 nM -5.16% | 8.33 nM -2.11% | 100 nM -2.68% | 833.33 nM -4.8% | 10000 nM -5.99%

N=C(N)NN=C1C=CC(=NNC(N)=S)C=C1 [ambazone]
inactive: 1 nM 1.75% | 8.33 nM 1.52% | 100 nM 1.46% | 833.33 nM 1.18% | 10000 nM -0.05%

CN1[C@@H]2CC[C@H]1C[C@@H](OC(=O)C(CO)c1ccccc1)C2 (stereo not given in full)
inactive: 1 nM -2.22% | 8.33 nM -2.93% | 100 nM 1.96% | 833.33 nM 0.7% | 10000 nM 0.64%

CC(CNS(=O)(=O)C(C)C)c1ccc(-c2ccc(C#N)cc2)cc1 (stereo not given)
inactive: 1 nM -2% | 8.33 nM 0.02% | 100 nM 0.68% | 833.33 nM 0.84% | 10000 nM 0.85%

Cc1cc(C(C)(C)C)cc(C)c1CC1=NCCN1 [xylometazoline]
inactive: 1 nM -7.36% | 8.33 nM -8.77% | 100 nM -5.88% | 833.33 nM -7.35% | 10000 nM -6.68%

CCN1CCN(Cc2ccc(C(=O)Nc3ccc(C)c(Oc4ccc5c(c4)CC(=O)N5)c3)cc2C(F)(F)F)CC1
inactive: 1 nM -1.15% | 8.33 nM -1.24% | 100 nM 1.47% | 833.33 nM 3.18%
active: 10000 nM 56%

CC1(C)CC(Oc2ccc(-c3ccc(-c4cn[nH]c4)cc3O)nn2)CC(C)(C)N1
inactive: 1 nM 1.13% | 8.33 nM 0.25% | 100 nM 2.2% | 833.33 nM -9.03% | 10000 nM -14.9%

CCCCCCCCc1ccc(-c2ccc(C(=O)O)cc2)cc1
inactive: 1 nM -0.05% | 8.33 nM 1.54% | 100 nM 1.52% | 833.33 nM 3.77% | 10000 nM 1.83%

CCCc1ccc(C(=O)O)cc1 [4-propylbenzoic-acid]
inactive: 1 nM -0.54% | 8.33 nM 0.51% | 100 nM -0.57% | 833.33 nM -0.84% | 10000 nM 1.58%

NC12CC3CC(CC(C3)C1)C2 [amantadine]
inactive: 1 nM 0.16% | 8.33 nM 1.94% | 100 nM 0.25% | 833.33 nM 0.33% | 10000 nM 3.28%

CN(Cc1cnc2nc(N)nc(N)c2n1)c1ccc(C(=O)N[C@@H](CCC(=O)O)C(=O)O)cc1 [methotrexate]
inactive: 1 nM -1.04% | 8.33 nM -0.21% | 100 nM -0.4% | 833.33 nM 2% | 10000 nM -1.41%

O=C(CCCCCCCn1cc(-c2cccnc2)nn1)Nc1ccccc1-c1ccccc1
inactive: 1 nM 0.38% | 8.33 nM -1.7% | 100 nM -14.1% | 833.33 nM -14.7% | 10000 nM -12.8%

O=[N+]([O-])c1cc([N+](=O)[O-])c(/C=C/c2ccc(Cl)c(Cl)c2)cc1/C=C/c1ccc(Cl)c(Cl)c1
inactive: 1 nM 2% | 8.33 nM 1.02% | 100 nM -3.12% | 833.33 nM -5.26% | 10000 nM -2.22%
